Usually AC50 stands for the concentration at which the activity in the assay is half-maximal.

Calls of active or inactive are those of the source. The calls were made as follows: active = hit-call score of the fitted dose curve at least 0.9, where 1 is the maximum; inactive = score below 0.9.

Read-out in the assay: Thyroid Hormone Responsive (THRSP), THRSP (gene 7069)
The experiment in a line: LTEA_HepaRG_THRSP: Life Technologies and Expression Analysis (LTEA) Assay for Thyroid Hormone Responsive (THRSP) using HepaRG (AID 2283536). Conditions: mRNA level, 48 h; actives raise or lower the signal. The procedure: LTEA_HepaRG is a cell based, multiplexed-readout assay that uses HepaRG, a human liver cell line, with measurements taken at 48 hours after chemical dosing on a 96-well plate.LTEA_HepaRG_THRSP is one of 102 assay component(s) measured in the LTEA HepaRG cell culture assay. It is a marker of NR mediated metabolism.Data from the assay component LTEA_HepaRG_THRSP was analyzed into 1 endpoint. This assay endpoint, LTEA_HepaRG_THRSP, was analyzed with bidirectional fitting relative to DMSO as the negative control and baseline of activity. Using a type of inducible reporter, measures of mRNA induction for gain or loss-of-signal activity can be used to understand regulation of transcription factor activity. To generalize the intended target to other relatable targets, this assay endpoint is annotated to the growth factor intended target family, where the subfamily is NR mediated metabolism.
A total of 1060 chemcials from the ToxCast library were tested in eight-point concentration-response experiments. Cell culture and cytotoxicity assays were conducted at Thermo Fisher Scientific's Custom Services facility (Madison, WI). A single lot of human HepaRG cells (Thermo Fisher Scientific, Frederick, MD) was used for the cell culture experiments. 96-well format collagen type I coated plates of human HepaRG cells were prepared using established methods. Briefly, cryopreserved HepaRG cells were thawed, plated at a density of approximately 100,000 cells/well in HepaRG Thaw, Plate, and General Purpose media (HPRG770, Thermo Fisher Scientific), and incubated for 48 hours. 0.5% DMSO was selected as vehicle control to balance the requisite need of DMSO in HepaRG cultures to maintain differentiation (for example, baseline metabolism, proportions of hepatocytes vs. cholangiocytes), while enabling further hepatic receptor pathway activation (for example, PXR and CAR) in response to chemical exposure. 48 hours after plating, the culture medium was replaced with HepaRG Serum-Free Incudtion Media. Cells were exposed to each test chemical in duplicate and maintained in CO2 incubators for another 48 hours. Chemical plates were thawed to room temperature and 200x concentrations of treatment groups were prepared. 8-point conentration-reponse curves were made with the highest exposure at 100 uM, followed by half-log dilutions, all in 0.5% DMSO. Each test plate contained variouse controls, induction positive controls (1mM phenobarbital), cytotoxicity positive controls ([…] aflatoxin B1), vehicle controls (0.5% DMSO), and total lysis controls (0.5% DMSO). Cell morphology images were taken using an Essen IncuCyte FLR automated microscope, with six 96-well plates imaged in about 24 minutes. Images were captured and exported and JPEG files. Spent culture media was transfered to black-well plates for the LDH assay, and remaining media was sorted at -80 C for later use. Cells were treated with RLT buffer and frozen until shipped for gene expression analysis. Total RNA was isolated from the cell suspension in 75 uL of Buffer RLT (Qiagen, Germantown, MD 20874) by Quintiles/Expression Analysis (Durham, NC) using a custom isolation procedure. Total RNA from each plate well was transferred to a preamplification plate. Fluidigm's 96.96 Dynamic ArrayTM (Fluidigm, Amsterdam, the Netherlands) technology was used for gene expression analyses by quantitative reverse transcription polymerase chain reaction (qRT-PCR, performed by Quintiles/Expression Analysis, Durham, NC)89. Standard TaqManTM Assays (Applied Biosystems/ThermoFisher Scientific, Foster City, CA) were used to assess the expression of 93 genes selected based on their selectivity and sensitivity to important hepatic receptors known to be modulated by environmental chemicals; importance in human hepatocyte functionality; and hepatotoxicity. […]
`Cc1oc(-c2ccccc2)nc1CCOc1cccc2c1ccn2CCC(=O)O`: the AC50 was 79.1 µM (active). `COCCOCCOC`: the call was inactive. `CCCCCCCCCCCCCCCCCC(=O)O`: the outcome was inactive.

`Cc1ccc(C)c(O)c1C`: the result was inactive. Turning to `Nc1ccccc1N`, the AC50 was 50 µM (active). On to `CCCCCCC(=O)OCC`, for which the outcome was inactive. For the compound `FC(F)(F)C(F)(F)C(F)(F)C(F)(F)C(F)(F)C(F)(F)CCI`, the compound was called inactive. As to `NC(=O)Cn1c(=O)cc(CCN2CCN(c3nccc4sccc34)CC2)c2ccc(F)cc21`, the AC50 was 50 µM (active). In the case of `Nc1ccc2c(c1)C(=O)c1ccccc1C2=O`, the AC50 is 6.08 µM (active). In the case of `O=C(OCCCCCOC(=O)c1ccccc1)c1ccccc1`, the call was inactive.

Regarding `CN[C@H]1CC[C@@H](c2ccc(Cl)c(Cl)c2)c2ccc(S(N)(=O)=O)cc21`, the compound was called inactive. As to `CN1CCN(Cc2cc(-c3ccc4[nH]c(=O)oc4c3)co2)[C@@H](c2ccc(F)cc2)C1`, the result was inactive. As for `CC(C)(C)c1cc(O)c(C(C)(C)C)cc1O`, the AC50 is 78.9 µM (active). With `CNC(=O)[C@H]1O[C@@H](n2cnc3c(NCc4cc(Cl)ccc4OCc4cc(C)no4)ncnc32)[C@H](O)[C@@H]1N`, the call was inactive. For the compound `CC=Cc1ccc(O)c(OC)c1`, the compound was called inactive.

Turning to `CCCCN(CCCC)CCCC`, the call was inactive.

On to `O=c1c(O)c(-c2ccc(O)c(O)c2)oc2cc(O)cc(O)c12`, for which the outcome was inactive.

On to `CC(CO)OC(C)CO` (stereo not given) (tested in a mixture with another compound), for which the compound was classed as inactive. Regarding `CC(=O)C(C)=CC1C(C)=CCCC1(C)C` (stereo not given), the call was inactive. Same read-out and setting: under `Nc1nc(N)c2nc(CNc3ccc(C(=O)N[C@@H](CCC(=O)O)C(=O)O)cc3)cnc2n1` stands “inactive”; under `C=CCc1ccc(O)c(OC)c1`, “inactive”.

`COc1ccc(S(=O)(=O)N2C(=O)[C@@](c3ccccc3OC)(N3C[C@H](O)C[C@H]3C(=O)N(C)C)c3cc(Cl)ccc32)c(OC)c1`: the AC50 was 19.5 µM (active). With `CC(=O)OC/C=C(\C)CCC=C(C)C`, the outcome was inactive. Same read-out and setting: under `COc1cc(S(=O)(=O)O)c(C)cc1N=Nc1c(O)ccc2cc(S(=O)(=O)O)ccc12` stands “inactive”. Turning to `Cc1ccc(N(C)C)cc1`, the compound was classed as inactive. Consider `CC(C)c1ccc(C(=O)N=C(N)N)cc1S(C)(=O)=O`, for which the AC50 was 37.2 µM (active). As for `OC[C@@H](O)[C@@H](O)[C@H](O)[C@H](O)CO`, the compound was classed as inactive. For `C1CCC(SSC2CCCCC2)CC1`, the compound was classed as inactive. With `Cc1ccc(C(C)C)c(O)c1`, the outcome was inactive. With `Cc1ccc(C)c(C)c1`, the outcome was inactive. `Cc1nc(C)nc(N2C[C@@H](C)N(c3ccnc([C@@H](C)O)n3)[C@@H](C)C2)n1`: the compound was called inactive. Regarding `CCCCCC(=O)O`, the outcome was inactive. On to `Cc1c(C(=O)O)c(O)cc2c1C(=O)c1c(O)c([C@@H]3O[C@H](CO)[C@@H](O)[C@H](O)[C@H]3O)c(O)c(O)c1C2=O`, for which the result was inactive. On to `COC(=O)c1ccc(O)cc1`, for which the call was inactive. For `CCCCc1ccc2c(n1)[C@@H](c1ccc(OC)cc1C[C@H](C)C(=O)O)[C@H](C(=O)O)[C@H]2c1ccc2c(c1)OCO2`, the outcome was inactive. On to `CCCCCCOCCO`, for which the compound was classed as inactive.

Consider `NCC1(Cc2noc(=O)[nH]2)CCCCC1`, for which the compound was classed as inactive. The same measure, in the same setting: for `O=[N+]([O-])C(CO)(CO)CO` the value was “inactive”. The same measure, in the same setting: under `COc1ccc(C)cc1N` stands “inactive”; under `CC1(C)CC(N=C=O)CC(C)(CN=C=O)C1` (stereo not given), “inactive”.

(Values after PubChem BioAssay (EPA / NIEHS).)
